This note sets out measurements from PubChem BioAssay (NCATS).

Results filed as inconclusive are left out. Values without a mark were called inactive. Activity calls are given as the source filed them. Calls come from the whole dose curve; as a rule, active = well fitted curve in the direction sought with a large enough effect; inconclusive = small, poorly fitted or top-dose-only effect, or another doubt; inactive = no such curve, though single readings can be large; an effect the other way counts as inactive or inconclusive.

Test [1] has as its target Rap guanine nucleotide exchange factor 3 (Homo sapiens) (UniProt O95398). The experiment in a line: Confirmatory qHTS for agonist of cAMP-regulated guanine nucleotide exchange factor 3 (EPAC1) (AID 1645881).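 Note: EPAC1 catalysed release of BODIPY-GDP from Rap1B seen as fluorescence loss; 100% = effect of cAMP agonist control; nearly all actives have a fitted effect of over 75% in size.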
Test [2] addresses Rap guanine nucleotide exchange factor 4 (Homo sapiens) (UniProt Q8WZA2). The experiment in a line: Confirmatory qHTS for agonist of cAMP-regulated guanine nucleotide exchange factor 4 (EPAC2) (AID 1645884).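 Note: nucleotide exchange releases bodipy-GDP from Rap1 and this lowers its fluorescence; % is set by controls: 0 for no effect and ±100 for the full control effect; nearly all actives have a fitted effect of over 65% in size.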 On the technique in general: In qHTS, concentration-response curves come from the screen itself.
Test [3] has the same target. The experiment in a line: Confirmatory qHTS for antagonist of cAMP-regulated guanine nucleotide exchange factor 4 (EPAC2) (AID 1645885). For activity change, negative = inhibition: % is set by controls: 0 for no effect and ±100 for the full control effect. Note: nearly all actives have a fitted effect of over 25% in size. Note: potency is the fitted concentration of half-maximal effect.
Test [4] addresses Rap guanine nucleotide exchange factor 3 (Homo sapiens) (UniProt O95398). The experiment in a line: Counterscreen qHTS for antagonist of cAMP-regulated guanine nucleotide exchange factor 3 (EPAC1) (AID 1645888).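 Note: fluorescence loss as bound BODIPY-GDP is released from Rap1B; % of control where 0% means no effect.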 The method, boiled down: (§1)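 Rap1B–BODIPY-GDP (250 nM) with 50 uM GDP; compounds pin-transferred to 9.74 nM–152 uM final (activator) or from 7.32 nM upwards (inhibitor). Fluorescence Ex/Em 480/540 nm read at 5 and 30 min, then after adding cAMP or buffer, at room temperature.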

The target is the same in test [5]. The experiment in a line: Counterscreen qHTS for agonist of cAMP-regulated guanine nucleotide exchange factor 3 (EPAC1) (AID 1645889). For activation: % of control where 0% means no effect. Note: nearly all actives have a fitted effect of over 40% in size. Note: potency is the fitted concentration of half-maximal effect. The method, boiled down: as §1
Background: Counterscreens check selectivity or assay interference.

Rap guanine nucleotide exchange factor 3 (Homo sapiens), sequence (O95398 whole entry, looked up): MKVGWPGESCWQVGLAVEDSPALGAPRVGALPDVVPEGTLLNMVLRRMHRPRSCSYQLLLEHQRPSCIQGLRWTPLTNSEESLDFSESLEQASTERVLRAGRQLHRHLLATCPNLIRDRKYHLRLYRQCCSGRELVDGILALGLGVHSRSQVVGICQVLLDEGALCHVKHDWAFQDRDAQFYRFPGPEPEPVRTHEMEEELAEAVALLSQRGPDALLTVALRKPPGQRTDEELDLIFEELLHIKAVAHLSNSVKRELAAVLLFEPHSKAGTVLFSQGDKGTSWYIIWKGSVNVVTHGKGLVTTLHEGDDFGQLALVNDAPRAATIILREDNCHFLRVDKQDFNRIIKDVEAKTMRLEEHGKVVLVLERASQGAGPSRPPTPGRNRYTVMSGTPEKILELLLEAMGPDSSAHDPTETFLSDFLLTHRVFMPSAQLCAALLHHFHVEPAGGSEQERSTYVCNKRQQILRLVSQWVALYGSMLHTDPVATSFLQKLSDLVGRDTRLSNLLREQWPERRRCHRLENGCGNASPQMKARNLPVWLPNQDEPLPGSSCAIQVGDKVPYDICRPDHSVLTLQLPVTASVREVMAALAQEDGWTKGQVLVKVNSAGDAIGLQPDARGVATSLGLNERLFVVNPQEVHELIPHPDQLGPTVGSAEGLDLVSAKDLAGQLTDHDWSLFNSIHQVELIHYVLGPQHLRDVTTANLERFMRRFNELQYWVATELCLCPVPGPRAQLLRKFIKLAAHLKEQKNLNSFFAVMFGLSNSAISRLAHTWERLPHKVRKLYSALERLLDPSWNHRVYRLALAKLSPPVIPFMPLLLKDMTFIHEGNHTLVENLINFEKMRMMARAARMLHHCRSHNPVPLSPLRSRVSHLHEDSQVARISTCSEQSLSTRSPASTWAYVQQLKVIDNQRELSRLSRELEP
Rap guanine nucleotide exchange factor 4 (Homo sapiens), sequence (Q8WZA2 whole entry, looked up): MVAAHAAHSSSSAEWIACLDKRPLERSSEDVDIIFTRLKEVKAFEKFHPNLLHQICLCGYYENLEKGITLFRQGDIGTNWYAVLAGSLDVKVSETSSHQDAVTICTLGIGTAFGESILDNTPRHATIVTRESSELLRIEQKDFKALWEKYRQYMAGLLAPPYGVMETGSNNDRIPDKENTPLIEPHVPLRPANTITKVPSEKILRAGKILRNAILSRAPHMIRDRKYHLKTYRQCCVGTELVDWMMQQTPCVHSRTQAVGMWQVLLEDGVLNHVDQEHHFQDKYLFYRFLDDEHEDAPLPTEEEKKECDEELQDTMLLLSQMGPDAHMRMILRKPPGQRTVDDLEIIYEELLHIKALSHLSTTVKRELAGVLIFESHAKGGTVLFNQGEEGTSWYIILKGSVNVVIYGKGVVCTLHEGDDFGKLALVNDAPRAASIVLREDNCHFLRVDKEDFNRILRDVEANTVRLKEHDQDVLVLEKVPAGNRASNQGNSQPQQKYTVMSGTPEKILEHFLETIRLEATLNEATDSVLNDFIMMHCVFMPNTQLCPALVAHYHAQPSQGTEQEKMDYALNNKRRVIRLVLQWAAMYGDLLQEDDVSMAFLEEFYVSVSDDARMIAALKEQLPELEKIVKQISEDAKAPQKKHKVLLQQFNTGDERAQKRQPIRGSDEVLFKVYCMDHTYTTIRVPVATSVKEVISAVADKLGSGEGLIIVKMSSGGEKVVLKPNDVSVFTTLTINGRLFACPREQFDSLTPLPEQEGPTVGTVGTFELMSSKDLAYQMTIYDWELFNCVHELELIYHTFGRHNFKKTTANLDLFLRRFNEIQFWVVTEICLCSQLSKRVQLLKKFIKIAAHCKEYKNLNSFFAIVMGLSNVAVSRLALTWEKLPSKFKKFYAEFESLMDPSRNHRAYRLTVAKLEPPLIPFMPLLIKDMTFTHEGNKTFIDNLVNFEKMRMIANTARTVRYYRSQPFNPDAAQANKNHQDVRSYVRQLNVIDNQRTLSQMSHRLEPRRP

Consider `C[C@@H]1CC=C[C@@H]2[C@H]1C(=O)N(Cc1ccccc1)[C@H]2c1ccccc1Br`, for which the Potency entry in test [1], in test [2], in test [3], in test [4] and in test [5] was “inactive” each time.
Consider `Cc1cccc(C(=O)N=c2c(C#N)cc3c(=O)n4cccc(C)c4nc3n2Cc2ccco2)c1`, for which the Potency result in test [1], in test [2], in test [3], in test [4] and in test [5] was “inactive” each time.
For the molecule `Cn1c(=O)c2c(SCc3cccnc3)nc(CC(C)(C)C)nc2n(C)c1=O`, the Potency result in test [1] and in test [3] was “inactive” throughout. Also, the activation was 6.82% [at 17.1 µM, percent relative to cAMP agonist control] in test [2] and 9.84% [at 30.8 µM] in test [5]. Besides, the activity change, negative = inhibition in test [4] was -15.2% [at 30.8 µM].
As for `COc1cc(NC2c3ncccc3C(=O)N2Cc2ccco2)cc(OC)c1` (stereo not given), the Potency result in test [1], in test [2], in test [3], in test [4] and in test [5] was “inactive” in each case.
In the case of `Cc1ccc(C)c(Cn2nc(-c3cc(C)ccc3C)ccc2=O)c1`, the Potency result in test [1], in test [2], in test [3], in test [4] and in test [5] was “inactive” each time.
Consider `Cc1cccc(CN2C(=O)c3ccccc3Sc3ccc(C(=O)N4CCCC4)cc32)c1`, for which the Potency entry in test [1], in test [2], in test [3], in test [4] and in test [5] was “inactive” each time.
`CC(=O)Nc1cccc(C(=O)/C=C/c2ccc(F)cc2)c1`: the Potency entry in test [1], in test [2], in test [3], in test [4] and in test [5] was “inactive” in each case.
In the case of `Cc1ccn2cc(-c3cccc(NC(=O)c4cccs4)c3)nc2c1`, the Potency result in test [1], in test [2], in test [3], in test [4] and in test [5] was “inactive” in each case.
For the molecule `COc1ccc(S(=O)(=O)Nc2ccc3cn[nH]c3c2)cc1C`, the Potency result in test [1], in test [2], in test [4] and in test [5] was “inactive” in each case. In test [3], the Potency was 67.5 µM (active).
In the case of `CN(CC(=O)Nc1ccccc1C(F)(F)F)C(=O)c1cc(-c2cccs2)nn1-c1ccccc1`, the Potency result in test [1], in test [2], in test [3], in test [4] and in test [5] was “inactive” in each case.
Regarding `Cc1ccc(SCC(=O)OCC(=O)N(C)CC(=O)Nc2ccc(F)cc2)cc1C`, the Potency result in test [1] and in test [3] was “inactive” each time. The activation in test [2] is 5.96% [at 17.1 µM, percent relative to cAMP agonist control]; in test [5] it was 26.8% [at 30.8 µM]. Also, the activity change, negative = inhibition in test [4] is -28.7% [at 30.8 µM].
For the molecule `O=C(c1ccc(-c2nnc(Nc3cccc(Cl)c3)c3ccccc23)cc1)N1C[C@H]2C[C@H](C1)c1cccc(=O)n1C2`, the Potency entry in test [1], in test [2], in test [3], in test [4] and in test [5] was “inactive” each time.
Turning to `O=C(Nc1nc(-c2ccc(Cl)cc2)cs1)C1=COCCO1`, the Potency entry in test [1] and in test [3] was “inactive” each time. Further, the activation in test [2] was 5.12% [at 17.1 µM, percent relative to cAMP agonist control]; in test [5], 13.1% [at 30.8 µM]. Also, the activity change, negative = inhibition in test [4] was -14.7% [at 30.8 µM].
On to `COc1cc(/C=C2/C(=O)NN(c3cccc(Cl)c3)C2=O)cc(OC)c1O`, for which the Potency result in test [1] and in test [3] was “inactive” in each case. Also, the activation was 11.7% [at 17.1 µM, percent relative to cAMP agonist control] in test [2] and 4.51% [at 30.8 µM] in test [5]. The activity change, negative = inhibition in test [4] is -0.0912% [at 30.8 µM].
As for `CCOc1ccc(S(=O)(=O)Nc2cc(NS(=O)(=O)c3ccc(OCC)cc3)cc(C(=O)O)c2)cc1`, the Potency result in test [1], in test [2], in test [3], in test [4] and in test [5] was “inactive” in each case.
In the case of `Cc1cc(Br)cc(Cl)c1OC(=O)c1ccncc1`, the Potency entry in test [1], in test [2], in test [4] and in test [5] was “inactive” throughout. Further, the Potency in test [3] was 37.9 µM (active).
Take `COc1cccc(C(=O)Nc2nnc(S(=O)(=O)Nc3cccc(C)c3)s2)c1`: the Potency result in test [1], in test [2], in test [3], in test [4] and in test [5] was “inactive” throughout.
Consider `O=C(CCC1N=C2c3ccccc3N=C(SCc3ccc(Cl)cc3)N2C1=O)NCc1cccs1` (stereo not given), for which the Potency entry in test [1], in test [2], in test [3], in test [4] and in test [5] was “inactive” throughout.
Take `Oc1ccc(NCc2ccc(OCc3ccccc3)cc2)cc1`: the Potency result in test [1], in test [2], in test [3] and in test [4] was “inactive” throughout. Besides, the activation in test [5] is 16.4% [at 30.8 µM].
Turning to `CC1(C(=O)NS(=O)(=O)c2ccc(Cl)cc2)CCN1C(=O)C1(c2ccccc2)CCCC1` (stereo not given), the Potency entry in test [1], in test [2], in test [3], in test [4] and in test [5] was “inactive” throughout.
As to `COc1cc(CN(C)CC2CCCN(CCc3ccccc3F)C2)cc(Cl)c1OC` (stereo not given), the Potency entry in test [1], in test [2], in test [3], in test [4] and in test [5] was “inactive” in each case.
In the case of `Cc1ccc(-c2csc(/C(C#N)=C(\O)CCl)n2)cc1`, the Potency entry in test [1] and in test [3] was “inactive” throughout. The activation in test [2] is -6.35% [at 17.1 µM, percent relative to cAMP agonist control]; in test [5] it was 14.1% [at 30.8 µM]. In test [4], the activity change, negative = inhibition is -2.33% [at 30.8 µM].
As for `COC(=O)c1c(SC)nc2ccccc2c1OCc1ccc(C)cc1`, the Potency result in test [1], in test [2], in test [3] and in test [4] was “inactive” throughout. The Potency in test [5] was 17.8 µM (active).
Turning to `CC(NC(=O)COc1ccccc1-c1ccccc1)c1ccccc1` (stereo not given), the Potency result in test [1], in test [2], in test [3], in test [4] and in test [5] was “inactive” in each case.
In the case of `Cc1csc2c(=O)sc(NC(=O)c3cccs3)nc12`, the Potency result in test [1], in test [2], in test [3], in test [4] and in test [5] was “inactive” each time.
As for `C/C(=N\NC(=O)c1cc2ccccc2cc1O)c1ccc(C)o1`, the Potency result in test [1] and in test [3] was “inactive” throughout. Further, the activation in test [2] was -0.964% [at 17.1 µM, percent relative to cAMP agonist control]; in test [5], 28.4% [at 30.8 µM]. The activity change, negative = inhibition in test [4] was -5.69% [at 30.8 µM].
For the molecule `CCOC(=O)c1ccccc1NC(=O)CSc1nc2c(sc(=S)n2CC)c(=O)[nH]1`, the Potency entry in test [1] and in test [3] was “inactive” each time. Moreover, the activation was 5.86% [at 17.1 µM, percent relative to cAMP agonist control] in test [2] and 10.2% [at 30.8 µM] in test [5]. Besides, the activity change, negative = inhibition in test [4] is -2.38% [at 30.8 µM].
On to `CCOc1ccccc1Cn1c(=O)oc2ccc(C)cc21`, for which the Potency result in test [1], in test [2], in test [3], in test [4] and in test [5] was “inactive” throughout.
As to `CCN(C(=O)Cn1c(=O)oc2cc(Cl)ccc21)c1cccc(C(F)(F)F)c1`, the Potency entry in test [1], in test [2], in test [3], in test [4] and in test [5] was “inactive” in each case.
Turning to `CC1CC2(NC(=O)NC2=O)C(C)CN1C` (stereo not given), the Potency entry in test [1], in test [2], in test [3], in test [4] and in test [5] was “inactive” in each case.
As for `Clc1ccc(Cn2c(/C=C/c3ccco3)nc3ccccc32)cc1`, the Potency entry in test [1], in test [2], in test [3], in test [4] and in test [5] was “inactive” in each case.
On to `O=C(N/N=C/c1ccccc1O)c1cccc(C(F)(F)F)c1`, for which the Potency result in test [1] and in test [3] was “inactive” each time. For the same molecule, the activation is 5.14% [at 17.1 µM, percent relative to cAMP agonist control] in test [2] and 8.8% [at 30.8 µM] in test [5]. Besides, in test [4], the activity change, negative = inhibition was -7.23% [at 30.8 µM].
With `N#CC1=C(N)Oc2cc(N)ccc2C1c1ccc(Cl)cc1` (stereo not given), the Potency result in test [1], in test [2], in test [4] and in test [5] was “inactive” in each case. In addition, the Potency in test [3] was 47.8 µM (active).
For `CCC(=C(c1ccc(OC)cc1)c1ccc(OC)cc1)c1cn(CC(O)CN2CCN(C)CC2)c2ccccc12` (stereo not given), the Potency entry in test [1] and in test [3] was “inactive” in each case. For the same molecule, the activation was 8.96% [at 17.1 µM, percent relative to cAMP agonist control] in test [2] and 25.5% [at 30.8 µM] in test [5]. Besides, the activity change, negative = inhibition in test [4] is -21.5% [at 30.8 µM].
In the case of `Cc1c(C(=O)OCC(C)C)[nH]c2c1C(=O)CC(c1ccco1)C2` (stereo not given), the Potency entry in test [1], in test [2], in test [3], in test [4] and in test [5] was “inactive” throughout.
Turning to `CC1CCc2[nH]c3ccc(C(=O)N4CCCC(C(F)(F)F)C4)cc3c2C1` (stereo not given), the Potency entry in test [1], in test [2], in test [3], in test [4] and in test [5] was “inactive” throughout.
Take `CCOC(=O)c1c(C)oc2nc(C)nc(N(CC(C)C)CC(C)C)c12`: the Potency result in test [1], in test [2], in test [3], in test [4] and in test [5] was “inactive” in each case.
Turning to `O=S(=O)(NCCC1=CCCCC1)c1ccc(OC(F)(F)F)cc1`, the Potency result in test [1] and in test [3] was “inactive” each time. Moreover, the activation in test [2] is -1.46% [at 17.1 µM, percent relative to cAMP agonist control]; in test [5] it was 3.2% [at 30.8 µM]. Also, the activity change, negative = inhibition in test [4] was -5.33% [at 30.8 µM].
Consider `Cn1c(=O)c(C(=O)NNC(=O)c2ccccc2Br)c(O)c2ccccc21`, for which the Potency entry in test [1] and in test [3] was “inactive” each time. Further, the activation in test [2] is 2.84% [at 17.1 µM, percent relative to cAMP agonist control]; in test [5] it was 8.96% [at 30.8 µM]. Also, the activity change, negative = inhibition in test [4] is -5.21% [at 30.8 µM].
In the case of `CCOC(=O)C1=C(N)Oc2cc(O)ccc2C1c1ccccc1` (stereo not given), the Potency entry in test [1] and in test [3] was “inactive” throughout. Further, the activation in test [2] is -4.25% [at 17.1 µM, percent relative to cAMP agonist control]; in test [5], 10.8% [at 30.8 µM]. Also, in test [4], the activity change, negative = inhibition is -7.53% [at 30.8 µM].
For the molecule `COc1ccc(OC)c(C(=O)/C=C/c2ccccc2C(F)(F)F)c1`, the Potency entry in test [1], in test [2], in test [3], in test [4] and in test [5] was “inactive” throughout.
Consider `N#Cc1c(SCC(=O)Nc2cccc(C(F)(F)F)c2)sc2c(O)cc(=O)[nH]c12`, for which the Potency entry in test [1] and in test [3] was “inactive” in each case. The activation in test [2] is 0% [at 17.1 µM, percent relative to cAMP agonist control]; in test [5] it was 17.2% [at 30.8 µM]. For the same molecule, the activity change, negative = inhibition in test [4] was -10.8% [at 30.8 µM].
For `CN(c1ccccc1)c1ccc(/C=C(\CCC(=O)O)c2nc3ccccc3s2)cc1[N+](=O)[O-]`, the Potency entry in test [1], in test [2], in test [3], in test [4] and in test [5] was “inactive” in each case.
